This passage reports growth results from PubChem BioAssay (NCI).

The panel holds about 83,000 compounds, 20% with a hit somewhere; the sample as a whole holds those more often.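 Cell lines were cultured in 96-well plates, exposed to a single compound concentration, and assessed for percent growth 48 hours later.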 A number with no mark means an inactive call. The source made the active and inactive calls. Rule for the calls: active = growth percent below 10; inactive = the rest.

What all share (assay): NCI-60 one-dose screen, 48 h (100 = growth as untreated, 0 = no growth, -100 = all killed)
Holding throughout (details): 10 µM

For assay [1], the system named is HCT-15 colon.
Assay [2] relates to HT29 colon.
Assay [3] deals with SNB-75 CNS.
Assay [4] deals with SNB-19 CNS.
The test system of assay [5] is U251 CNS.
Assay [6] concerns PC-3 prostate.
Assay [7] has as its system SK-MEL-5 melanoma.
Assay [8] concerns UACC-62 melanoma.
The test system of assay [9] is LOX IMVI melanoma.
Assay [10] deals with SK-MEL-28 melanoma.
Assay [11] relates to SK-MEL-2 melanoma.
In assay [12] the test system is EKVX NSCLC.
The test system of assay [13] is SN12C renal.
Assay [14] relates to UO-31 renal.
Assay [15] relates to TK-10 renal.
Assay [16] concerns ACHN renal.
Assay [17] has as its system CAKI-1 renal.
Assay [18] concerns A498 renal.
The test system of assay [19] is CCRF-CEM leukemia.
The subject of assay [20] is MOLT-4 leukemia.

`N#Cc1c(-c2ccc(F)cc2)nc(SCc2ccc(F)cc2)nc1N1CCOCC1`: the growth in assay [1] was 79.9%; in assay [2], 92.9%; in [3], -17.5% (active); in assay [4], 43.7%; in assay [5] it was 47.1%; in [6], 71.6%. Moreover, the growth in assay [7] is 74.3%; in [8], 69.3%; in [9], 76.4%; in [10], 85.8%; in [11] it was 78.7%; in assay [12] it was 60.1%. The growth is 72.9% in assay [13]; 86% in [14]; 77.6% in [15]; 46.7% in assay [16]; 30.7% in assay [17]; 71.9% in assay [18]. Also, the growth in assay [19] was 87.1%; in assay [20], 91.6%.

For the compound `CC(=O)c1cc(C(=O)c2ccc3c(c2)NC(=O)CO3)n2ccc3ccccc3c12`, the growth is 71.1% in assay [1]; 56.5% in assay [2]; 114% in assay [3]; 69.6% in assay [4]; 26.5% in [5]; 80.3% in assay [6]. Further, the growth was 57.6% in assay [7]; 94.7% in [8]; 56.5% in assay [9]; 88.4% in assay [10]; 107% in assay [11]; 75% in [12]. The growth in [13] is 86.1%; in assay [14], 59%; in assay [15], 78.2%; in assay [16], 50%; in [17], 55.4%; in assay [18], 97.3%. The growth in [19] is 82.9%; in [20] it was 66.8%.

With `O=C(CNc1nc(-c2ccccc2)cs1)Nc1ccc(Br)cc1`, the growth in assay [1] was -89.4% (active); in [2], -55.8% (active); in [3] it was -3.24% (active); in assay [4], -99.4% (active); in assay [5], -89.8% (active); in assay [6], -27.8% (active). The growth in [7] was -99.8% (active); in assay [8], -84.1% (active); in assay [9], -98.7% (active); in [10], -96.3% (active); in assay [11], -76.8% (active); in assay [12], -95.9% (active). In addition, the growth is -90.3% (active) in assay [13]; -98.2% (active) in [14]; -95.3% (active) in assay [15]; -100% (active) in assay [16]; -92.3% (active) in assay [17]; -89.6% (active) in assay [18]. In addition, the figures for the growth in [19] and in assay [20] were 5.21% (active) and -12.4% (active), respectively.

For `COc1cc(NC(=O)CSc2nnc(-c3ccc4nc(-c5ccc(Cl)cc5)[nH]c4c3)o2)cc(OC)c1OC`, the growth in [1] was 43.3%; in [2] it was 61.7%; in [3] it was 93.7%; in assay [4], 86%; in assay [5], 77%; in [6], 46.9%. In addition, the growth was 50.5% in assay [7]; 37.8% in [8]; 51.9% in assay [9]; 70.5% in assay [10]; 93.4% in assay [11]; 93.1% in assay [12]. Besides, the growth in assay [13] is 70.2%; in assay [14], 63.8%; in [15], 116%; in assay [16] it was 66.1%; in assay [17], 67.8%; in [18] it was 121%. In addition, the growth was 26.7% in assay [19] and 25.1% in assay [20].

Take `CC(=O)Nc1ccc(-c2cn(-c3cccc(C(=O)Nc4cc(CN5CCOCC5)cc(C(F)(F)F)c4)c3)nn2)cn1`: the growth was -86.2% (active) in assay [1]; -11.4% (active) in assay [2]; -78% (active) in assay [3]; -88.5% (active) in assay [4]; -71.9% (active) in [5]; -69.7% (active) in assay [6]. Also, the growth in assay [7] was -100% (active); in [8] it was -98.1% (active); in assay [9], -98.6% (active); in assay [10] it was -99.2% (active); in assay [11], -84.6% (active); in [12], -88.1% (active). For the same compound, the growth in assay [13] was -93.2% (active); in [14] it was -93.5% (active); in [15] it was -99.3% (active); in [16], -100% (active); in assay [17] it was -91.9% (active); in assay [18], -95.5% (active). In addition, the growth in [19] was -5.47% (active); in assay [20] it was -22.2% (active).

`O=C1CCC(N2Cc3c(NCc4ccc(-c5ccccc5)cc4)cccc3C2=O)C(=O)N1` (stereo not given): the growth in assay [1] is 36.4%; in assay [2], 109%; in assay [3], 85.9%; in [4] it was 56.2%; in [5], 49.6%; in [6], 50.4%. Also, the growth in assay [7] is 67.3%; in assay [8], 75.5%; in assay [9] it was 80.5%; in [10] it was 91.4%; in [11], 101%; in [12], 84.2%. In addition, the growth is 73.8% in assay [13]; 45.3% in assay [14]; 79.1% in [15]; 73.2% in [16]; 82.8% in assay [17]; 70.5% in assay [18]. Moreover, the growth in assay [19] is 19.9%; in [20], 13.4%.

`O=C(N/C(=C1/OCCN1Cc1ccccc1)[P+](c1ccccc1)(c1ccccc1)c1ccccc1)c1ccccc1`: the growth in assay [1] is 77.8%; in assay [2], 14.6%; in assay [3] it was 26.9%; in assay [4] it was 10.4%; in assay [5], 14.3%; in [6], 22.5%. The growth in assay [7] is -100% (active); in assay [8] it was -36.4% (active); in assay [9] it was 6.07% (active); in assay [10] it was 22.8%; in [11] it was -27.6% (active); in [12], 14.6%. Further, the growth was 7.37% (active) in [13]; 83.1% in [14]; 26.1% in assay [15]; 82.6% in [16]; 79.5% in [17]; 83% in assay [18]. For the same compound, the growth in assay [19] was 13.3%; in assay [20] it was 20.6%.
